# Biological target: Glucose transporter (Leishmania mexicana) (UniProt O61059)
# Assay: ST_JUDE_LEISH: Cytotoxicity at 2uM final concentration against transgenic Leishmania Mexicana promastigotes LmGT2 that are glucose transport deficient and complemented with the L. Mexicana glucose transporter 2. Activity is measured by DNA content using SYBR green in vitro
# Format: functional
row,Structure (SMILES),inhibition
1,CCCCOC(=O)C1=C(C)NC2=C(C(=O)CCC2)C1c1ccc(OC)c(Br)c1 (stereo not given),-1.96%
2,O=C(/C=C/c1ccc(Cl)c(Cl)c1)NCCCCCN1CCCN(C(=O)Nc2ccc(F)c(Cl)c2)CC1,3.64%
3,COc1ccc(Br)cc1/C=C/C(=O)Nc1cccc(C2CCN(C)CC2)c1,4.16%
4,Cc1noc(C)c1-c1cccc(CNCc2cccc(-c3ccc(-c4nc5ccccc5[nH]4)s3)c2)c1,7.45%
5,CCN(CC)CCN(Cc1ccc(-c2ccc(C(F)(F)F)cc2)cc1)C(=O)Cn1c(CCc2cc(F)ccc2F)nc(=O)c2ccccc21,1.58%
6,CCOC(=O)CC[C@H](NC(=O)c1ccc(NS(=O)(=O)c2ccc(-c3cnc(N)[nH]c3=O)cc2)cc1)C(=O)OCC,4.7%
7,Cc1ccc(-c2cc(C(=O)Nc3ccc(S(=O)(=O)N4CCCC(C)C4)cc3)[nH]n2)c(O)c1 (stereo not given),-1.01%
8,COc1cccc2[nH]c(NCCCNCc3cc(Br)cc(Br)c3)nc12,2.63%
9,Cn1c(=O)c2cc(C(=O)NCCCN3CCCCCC3)sc2c2ccccc21,5.05%
10,COCCNc1nc(N2CCC(CNC(=O)c3ccc(-c4ccc(C(=O)N(C)C)cc4C)cc3)CC2)nc2cc(OC)c(OC)cc12,1.17%
11,CCNC1=NC2=C(CC(C(C)(C)C)CC2)C2(CCC(C(C)(C)C)CC2)S1 (stereo not given),1.15%
12,Cc1nc2nc(N)nc(N)c2c(C)c1Cc1ccccc1Br,6.78%
13,CCCCOc1ccc(N2C(N)=NC(N)=NC2(C)C)cc1,1.88%
14,Cc1ccc(Cc2cnc(CN3CCCCC3)c(O)c2)cc1,0.07%
15,CCOC(=O)c1ccc(NC(=O)Nc2ccc(-c3cccc(-c4nc5cccc(C)c5[nH]4)c3)cc2)cc1,-0.76%
